Assay outcomes as filed in PubChem BioAssay.
Autofluor counter = flagged as autofluorescent in microsphere protease counterscreen. fluorescence intensity (no concentration beside the values). compound autofluorescence counterscreen, microsphere flow cytometry; stronger effect = higher value. actives 3.1% (n = 360,000). AID 624483; in the data active = fluorescence intensity above about 16000; inconclusive = no clear call, values can overlap the other calls
BoNT-A LC inh2 = inhibitors of Botulinum neurotoxin A light chain protease; multiplex microsphere protease substrate cleavage, flow cytometry; inhibition, % at 10 µM; actives 0.17% (n = 360,000); AID 588499; also: plate controls were buffer without enzyme for full effect and enzyme alone for no effect
BoNT F protease = BoNT F light chain protease inhibition | Multiplex microsphere protease cleavage assay, flow cytometry | inhibition, % at 10 µM | actives 0.22% (n = 360,000) | AID 588497; in the data active = inhibition above about 35%, passing the limit was not always enough; inconclusive = no clear call, values can overlap the other calls; also: plate controls were buffer without enzyme for full effect and enzyme alone for no effect
MazEF act = MazEF (E. coli) toxin RNase activation; P0AE70; FAM/BHQ RNA-DNA oligo cleavage fluorescence, 5 h; activation, % at 20 µM; actives 0.32% (n = 350,000); AID 504720; in the data active = activation above about 50%
Anthrax LF inh2 = blocks Bacillus anthracis lethal factor protease. actives 0.12% (n = 360,000). multiplex microsphere protease cleavage assay, LF. P15917. inhibition, % at 10 µM; also: plate controls were buffer without enzyme for full effect and enzyme alone for no effect
Target sequence (P15917 whole entry, looked up): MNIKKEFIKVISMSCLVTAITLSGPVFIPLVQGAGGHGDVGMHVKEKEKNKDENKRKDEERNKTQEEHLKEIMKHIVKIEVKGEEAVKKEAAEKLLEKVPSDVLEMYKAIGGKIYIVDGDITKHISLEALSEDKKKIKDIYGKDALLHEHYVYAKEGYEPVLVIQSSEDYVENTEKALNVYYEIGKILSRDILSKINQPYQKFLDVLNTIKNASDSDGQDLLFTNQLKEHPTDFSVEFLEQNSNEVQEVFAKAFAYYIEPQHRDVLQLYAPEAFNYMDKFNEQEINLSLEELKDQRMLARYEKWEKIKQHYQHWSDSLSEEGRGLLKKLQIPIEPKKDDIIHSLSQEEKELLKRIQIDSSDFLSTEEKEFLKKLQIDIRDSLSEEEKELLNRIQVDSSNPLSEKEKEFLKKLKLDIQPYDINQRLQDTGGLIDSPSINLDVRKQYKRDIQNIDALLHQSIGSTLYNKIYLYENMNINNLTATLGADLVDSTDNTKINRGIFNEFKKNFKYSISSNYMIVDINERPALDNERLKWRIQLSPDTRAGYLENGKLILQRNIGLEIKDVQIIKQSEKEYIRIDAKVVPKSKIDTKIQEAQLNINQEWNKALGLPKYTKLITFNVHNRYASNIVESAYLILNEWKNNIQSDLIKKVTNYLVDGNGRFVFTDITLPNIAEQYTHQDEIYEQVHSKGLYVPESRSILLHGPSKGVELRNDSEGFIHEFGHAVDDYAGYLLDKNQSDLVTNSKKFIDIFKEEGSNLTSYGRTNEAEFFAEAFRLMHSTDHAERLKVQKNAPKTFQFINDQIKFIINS
PfHsp40 yeast = compounds rescuing yeast from Plasmodium falciparum HSP40 toxicity | growth rescue, % at 12.5 µM | S. cerevisiae expressing PfHsp40, growth rescue, ATP luminescence | actives 0.68% (n = 340,000); in the data active = growth rescue above about 28%, passing the limit was not always enough; inconclusive = no clear call, values can overlap the other calls;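 also: yeast W303a lacking pdr1 and pdr3 grown in galactose medium; growth measured after three days at 30 °C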
* = called active by the depositor. This is a sample that favours compounds with a hit; in the whole collection about 4.3% have one here. Rule as the data show it, unless noted: active = inhibition above about 30%; inconclusive = no clear call, values can overlap the other calls; inactive = below that.

What do the screens show for `COc1cccc(CNC(=O)c2ccc(C)c(NC3=NC4CS(=O)(=O)CC4S3)c2)c1` (stereo unspecified)?
Autofluor counter: 4556; BoNT-A LC inh2: 0; BoNT F protease: -10; MazEF act: -4; Anthrax LF inh2: -4; PfHsp40 yeast: 0

How did COc1ccc(CCNC(=O)CSc2nnc(CNc3ccc(Cl)cc3)o2)cc1OC do in these assays?
Autofluor counter: 21392*; BoNT-A LC inh2: -1; BoNT F protease: 0; MazEF act: -4; Anthrax LF inh2: 0; PfHsp40 yeast: 1

Results for CC12CCC3c4ccccc4CCC3(CO1)C2 (stereo unspecified) ?
Autofluor counter: 3908; BoNT-A LC inh2: 0; BoNT F protease: -1; MazEF act: 9; Anthrax LF inh2: 3

What do the screens show for `CCc1nc2ccc(C(=O)NCC3CCCCC3)cn2c1N(C)C(=O)c1cccc(OC)c1`?
Autofluor counter: 3936; BoNT-A LC inh2: 0; BoNT F protease: 4; Anthrax LF inh2: -7

Results for O=C(C1Cc2ccccc2CN1S(=O)(=O)c1cccs1)N1CCCCC1 (stereo unspecified) ?
Autofluor counter: 25075*; BoNT-A LC inh2: -6; BoNT F protease: -7; MazEF act: 9; Anthrax LF inh2: -4; PfHsp40 yeast: 3

What do the screens show for `Cc1cc(C)n(CC(O)COc2cccc(OCC(O)Cn3nc(C)cc3C)c2)n1` (stereo unspecified)?
Autofluor counter: 4220; BoNT-A LC inh2: 2; BoNT F protease: 9; MazEF act: 7; Anthrax LF inh2: 2; PfHsp40 yeast: 2

Results for Nc1ncnc2c1ncn2[C@@H]1O[C@H](CNCC#Cc2ccccc2)[C@@H](O)[C@H]1O ?
Autofluor counter: 3425; BoNT-A LC inh2: -1; BoNT F protease: -8; MazEF act: 0; Anthrax LF inh2: -2; PfHsp40 yeast: 2

How did CC(C)(C)c1ccc(-n2ncc3c2CCCC3NC(=O)C2=NNC(=O)CC2)cc1 (stereo unspecified) do in these assays?
Autofluor counter: 4648; BoNT-A LC inh2: -2; BoNT F protease: 2; MazEF act: 4; Anthrax LF inh2: 0; PfHsp40 yeast: -1

What do the screens show for `COc1ccc(OC)c(/C=C2\NC(=O)NC2=O)c1`?
Autofluor counter: 6990; BoNT-A LC inh2: 23; BoNT F protease: inconclusive; MazEF act: 0; Anthrax LF inh2: 131*; PfHsp40 yeast: 1

Results for Cc1cc(C)n(-c2nc3ccccc3nc2N2CCC(C)CC2)n1 ?
Autofluor counter: 22810*; BoNT-A LC inh2: inconclusive; BoNT F protease: 5; MazEF act: 3; Anthrax LF inh2: 14; PfHsp40 yeast: 8

Results for CCN(CC)CCNC(=O)C(C)c1nn(CC)c(=O)c2ccccc12 (stereo unspecified) ?
Autofluor counter: 22461*; BoNT-A LC inh2: 1; BoNT F protease: 1; MazEF act: 7; Anthrax LF inh2: 0; PfHsp40 yeast: 0

How did Cc1cc(C(=O)CSc2nc3ccccc3[nH]2)c(C)n1CC1CCCO1 (stereo unspecified) do in these assays?
Autofluor counter: 17964*; BoNT-A LC inh2: -8; BoNT F protease: -10; MazEF act: -4; Anthrax LF inh2: -5; PfHsp40 yeast: -1

What do the screens show for `Cc1ccc(NC(=O)COC(=O)c2cc(=O)c3cc(F)ccc3o2)cc1`?
Autofluor counter: 6374; BoNT-A LC inh2: -1; BoNT F protease: 6; MazEF act: 2; Anthrax LF inh2: 3; PfHsp40 yeast: -2

Results for CCOC(=O)c1c(-n2c(C)cc(C=C3C(=O)NC(=S)NC3=O)c2C)sc2c1CCCC2 ?
Autofluor counter: 9156; BoNT-A LC inh2: 36*; BoNT F protease: 29; MazEF act: -49; Anthrax LF inh2: 38*; PfHsp40 yeast: -1

What do the screens show for `Cc1ccc(-c2nnc(SCc3nc4ccccc4[nH]3)n2Cc2ccco2)cc1`?
Autofluor counter: 10056; BoNT-A LC inh2: 0; BoNT F protease: -4; MazEF act: 2; Anthrax LF inh2: -1; PfHsp40 yeast: 0

How did CCOc1ccc(OCC)c(S(=O)(=O)N2CCCCC2C)c1 (stereo unspecified) do in these assays?
Autofluor counter: 16721*; BoNT-A LC inh2: 0; BoNT F protease: -2; MazEF act: -11; Anthrax LF inh2: 0; PfHsp40 yeast: 0

How did Cc1c(C(=O)N2CCC3(CC2)OCCO3)oc2ccccc12 do in these assays?
Autofluor counter: 18025*; BoNT-A LC inh2: 4; BoNT F protease: 6; MazEF act: -2; Anthrax LF inh2: 5; PfHsp40 yeast: 1

What do the screens show for `Cc1nnc(SCC(C)C)[nH]c1=O`?
Autofluor counter: 10280; BoNT-A LC inh2: -1; BoNT F protease: -1; MazEF act: 2; Anthrax LF inh2: -5; PfHsp40 yeast: -1
